# Values without a mark were called inactive. Records with an inconclusive call do not appear. Where a call stands in place of a potency, no number is given. Activity calls are given as the source filed them. Unless noted, calls follow the shape of the dose curve; as a rule, active = well fitted curve in the direction sought with a large enough effect; inconclusive = small, poorly fitted or top-dose-only effect, or another doubt; inactive = no such curve, though single readings can be large; an effect the other way counts as inactive or inconclusive.
# Experiments:
# [1] = biological target: Glucocorticoid receptor (Homo sapiens) (UniProt P04150); assay: GR-EFC Redistribution (AID 451; calls by dose curve; also: potency is read from the fitted curve at half-maximal effect); conditions: CHO-K1 GR-EFC translocation, beta-gal luminescence, 2 h
# Sequence of Glucocorticoid receptor (Homo sapiens) (P04150 whole entry, looked up, the tested form may be a part): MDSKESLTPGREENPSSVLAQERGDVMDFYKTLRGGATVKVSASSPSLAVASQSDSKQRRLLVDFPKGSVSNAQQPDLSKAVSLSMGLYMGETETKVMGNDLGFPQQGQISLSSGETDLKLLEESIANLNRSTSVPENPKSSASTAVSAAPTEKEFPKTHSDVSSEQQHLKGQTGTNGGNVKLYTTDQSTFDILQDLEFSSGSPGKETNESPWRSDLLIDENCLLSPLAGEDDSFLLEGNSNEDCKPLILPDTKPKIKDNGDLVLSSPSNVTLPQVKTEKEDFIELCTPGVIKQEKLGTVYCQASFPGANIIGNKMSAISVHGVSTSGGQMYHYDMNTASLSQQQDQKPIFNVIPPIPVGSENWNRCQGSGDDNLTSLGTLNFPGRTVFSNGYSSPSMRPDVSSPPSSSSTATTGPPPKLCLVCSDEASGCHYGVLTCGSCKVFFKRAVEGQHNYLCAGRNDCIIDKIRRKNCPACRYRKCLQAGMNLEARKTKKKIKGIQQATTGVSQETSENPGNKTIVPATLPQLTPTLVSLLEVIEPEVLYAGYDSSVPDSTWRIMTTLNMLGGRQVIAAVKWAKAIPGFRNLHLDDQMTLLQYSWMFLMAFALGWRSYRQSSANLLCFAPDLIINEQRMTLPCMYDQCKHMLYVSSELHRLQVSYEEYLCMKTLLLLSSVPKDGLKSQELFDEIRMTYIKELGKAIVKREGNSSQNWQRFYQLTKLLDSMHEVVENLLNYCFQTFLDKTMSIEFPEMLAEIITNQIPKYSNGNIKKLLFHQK
# Outline: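 Translocation of GR-ED fusion to nuclear EA restores b-gal, read by luminescence after 1 h room-temperature detection. Engineered CHO-K1 biosensor cells, 1,000/well, exposed 2 h at 37 C to titrations up to 46 uM final.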
# [2] = biological target: Cytochrome P450 3A4 (Homo sapiens) (UniProt P08684); assay: qHTS Assay for Activators of Cytochrome P450 3A4 (AID 885); also: nearly all actives have a fitted effect of over 65% in size
# Sequence of Cytochrome P450 3A4 (Homo sapiens) (P08684 whole entry, looked up): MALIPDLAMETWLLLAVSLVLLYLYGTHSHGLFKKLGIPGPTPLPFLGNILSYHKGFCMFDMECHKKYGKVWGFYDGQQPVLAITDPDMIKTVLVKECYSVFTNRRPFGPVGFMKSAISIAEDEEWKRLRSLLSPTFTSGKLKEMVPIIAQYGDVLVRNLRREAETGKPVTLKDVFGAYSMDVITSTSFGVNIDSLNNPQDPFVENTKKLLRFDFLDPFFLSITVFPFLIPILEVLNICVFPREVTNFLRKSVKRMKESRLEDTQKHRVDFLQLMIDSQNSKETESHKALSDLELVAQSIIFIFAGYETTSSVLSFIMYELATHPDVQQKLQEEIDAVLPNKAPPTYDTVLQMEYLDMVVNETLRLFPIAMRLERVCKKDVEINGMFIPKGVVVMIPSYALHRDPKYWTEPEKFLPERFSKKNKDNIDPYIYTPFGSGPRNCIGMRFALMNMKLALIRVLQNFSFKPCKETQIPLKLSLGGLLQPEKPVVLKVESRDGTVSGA
# Outline: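 Activators are scored by enhanced luminescence from CYP3A4 conversion of luciferin-PPXE (25uM, equal to KM) to luciferin, after 60 min at RT with an NADPH-regenerating system.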
# [3] = biological target: Cytochrome P450 2D6 (Homo sapiens) (UniProt P10635); assay: qHTS Assay for Inhibitors and Substrates of Cytochrome P450 2D6 (AID 891); also: potency is read from the fitted curve at half-maximal effect; nearly all actives have a fitted effect of over 60% in size
# Sequence of Cytochrome P450 2D6 (Homo sapiens) (P10635 whole entry, looked up): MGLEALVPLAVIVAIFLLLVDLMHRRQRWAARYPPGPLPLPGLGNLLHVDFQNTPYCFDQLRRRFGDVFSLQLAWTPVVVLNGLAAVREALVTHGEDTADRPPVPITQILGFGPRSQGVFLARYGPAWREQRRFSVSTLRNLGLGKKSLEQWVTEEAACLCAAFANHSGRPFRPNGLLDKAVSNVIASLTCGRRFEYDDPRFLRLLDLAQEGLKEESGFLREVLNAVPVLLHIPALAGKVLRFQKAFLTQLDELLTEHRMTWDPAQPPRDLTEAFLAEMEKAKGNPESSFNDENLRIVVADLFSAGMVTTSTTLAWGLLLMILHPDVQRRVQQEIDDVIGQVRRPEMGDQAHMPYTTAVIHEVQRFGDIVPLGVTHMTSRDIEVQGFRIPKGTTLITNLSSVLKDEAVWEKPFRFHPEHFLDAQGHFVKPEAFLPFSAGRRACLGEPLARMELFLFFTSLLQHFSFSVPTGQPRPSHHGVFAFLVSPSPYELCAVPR
# Outline: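 Luminescent read-out of luciferin formed by 5 nM human CYP2D6 demethylating 30 uM Luciferin-ME EGE (Km level) over 60 min at room temperature after NADPH regeneration addition. Data normalized to full inhibition by 1.43 uM quinidine.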
# 7G8 = assay: qHTS profiling for inhibitors of Plasmodium falciparum proliferation (AID 504749); also: nearly all actives have a fitted effect of over 60% in size; also: potency is read from the fitted curve at half-maximal effect; conditions: P. falciparum in erythrocytes, SYBR Green DNA, 72 h; series mostly up to 12.8 µM
# Outline: (§1)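 In a 72 h erythrocytic culture (37 C, humidified, 5% CO2) at 2.5% hematocrit and 0.3% starting parasitemia, compounds were tested; SYBR Green I in detergent lysis buffer stained parasite DNA overnight.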
# CP203 = assay: as above; conditions: P. falciparum in erythrocytes, SYBR Green DNA, 72 h; series mostly up to 12.8 µM
# Outline: as §1
# CP215 = assay: as above; conditions: P. falciparum in erythrocytes, SYBR Green DNA, 72 h; series mostly up to 12.8 µM
# Outline: as §1
# CP335 = assay: as above; conditions: P. falciparum in erythrocytes, SYBR Green DNA, 72 h; series mostly up to 12.8 µM
# Outline: as §1
# DFO2036 = assay: as above; conditions: P. falciparum in erythrocytes, SYBR Green DNA, 72 h; series mostly up to 12.8 µM
# Outline: as §1
# TAB113 = assay: as above; conditions: P. falciparum in erythrocytes, SYBR Green DNA, 72 h; series mostly up to 12.8 µM
# Outline: as §1
# [4] = NFAT Signaling Pathway (AID 444; active = well fitted curve in either direction with a large enough effect, not every such curve was filed as active;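 also: carbachol stimulus at about its EC50 of 1 µM final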); conditions: Jurkat NFAT-bla M1, carbachol, beta-lactamase ratio, 5 h; at 17.2 µM (top of the series) unless noted
# Outline: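 Read-out: CCF4 FRET ratio (460 nm/530 nm) after 1 h RT dye loading, used for %activity and AC50 from titration series. Cells: Jurkat NFAT-β-lactamase/M1 line, treated with compound plus 1 uM carbachol for 5 h, 37 °C.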
# [5] = biological target: Cytochrome P450 1A2 (Homo sapiens) (UniProt P05177); assay: p450-cyp1a2 (AID 410; calls by dose curve; also: potency is read from the fitted curve at half-maximal effect)
# Sequence of Cytochrome P450 1A2 (Homo sapiens) (P05177 whole entry, looked up): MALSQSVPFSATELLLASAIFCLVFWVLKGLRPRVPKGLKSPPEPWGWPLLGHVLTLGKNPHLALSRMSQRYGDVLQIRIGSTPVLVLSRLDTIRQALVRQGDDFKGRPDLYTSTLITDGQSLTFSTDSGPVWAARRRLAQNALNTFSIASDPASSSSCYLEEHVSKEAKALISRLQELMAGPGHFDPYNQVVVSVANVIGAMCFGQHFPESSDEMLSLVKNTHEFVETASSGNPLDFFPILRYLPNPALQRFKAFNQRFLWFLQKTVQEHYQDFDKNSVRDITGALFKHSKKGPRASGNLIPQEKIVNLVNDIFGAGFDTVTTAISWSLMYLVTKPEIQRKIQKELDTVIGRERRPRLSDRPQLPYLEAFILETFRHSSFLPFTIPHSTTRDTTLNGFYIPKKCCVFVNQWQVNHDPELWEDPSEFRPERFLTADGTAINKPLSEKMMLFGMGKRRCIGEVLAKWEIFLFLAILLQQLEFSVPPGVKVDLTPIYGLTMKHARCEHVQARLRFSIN
# Outline: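 Read-out is luminescence from luciferin produced by CYP1A2 demethylation of Luciferin-ME (100uM, at Km). Detection reagent stopped the 60 min NADPH-dependent reaction; signals were normalized to 57 uM furafylline.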
# [6] = biological target: Cytochrome P450 3A4 (Homo sapiens) (UniProt P08684); assay: qHTS Assay for Inhibitors and Substrates of Cytochrome P450 3A4 (AID 884); also: potency is read from the fitted curve at half-maximal effect; nearly all actives have a fitted effect of over 50% in size
# Outline: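 Luminescent readout of luciferin produced by CYP3A4 (20 nM) dealkylation of Luciferin-PPXE, 25 uM (its KM). NADPH-driven reaction ran 60 min at RT after 10 min compound preincubation; data scaled to 57 uM ketoconazole as 100% inhibition.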
# [7] = biological target: Cytochrome P450 2C19 (Homo sapiens) (UniProt P33261); assay: qHTS Assay for Inhibitors and Substrates of Cytochrome P450 2C19 (AID 899); also: potency is read from the fitted curve at half-maximal effect; nearly all actives have a fitted effect of over 60% in size
# Sequence of Cytochrome P450 2C19 (Homo sapiens) (P33261 whole entry, looked up): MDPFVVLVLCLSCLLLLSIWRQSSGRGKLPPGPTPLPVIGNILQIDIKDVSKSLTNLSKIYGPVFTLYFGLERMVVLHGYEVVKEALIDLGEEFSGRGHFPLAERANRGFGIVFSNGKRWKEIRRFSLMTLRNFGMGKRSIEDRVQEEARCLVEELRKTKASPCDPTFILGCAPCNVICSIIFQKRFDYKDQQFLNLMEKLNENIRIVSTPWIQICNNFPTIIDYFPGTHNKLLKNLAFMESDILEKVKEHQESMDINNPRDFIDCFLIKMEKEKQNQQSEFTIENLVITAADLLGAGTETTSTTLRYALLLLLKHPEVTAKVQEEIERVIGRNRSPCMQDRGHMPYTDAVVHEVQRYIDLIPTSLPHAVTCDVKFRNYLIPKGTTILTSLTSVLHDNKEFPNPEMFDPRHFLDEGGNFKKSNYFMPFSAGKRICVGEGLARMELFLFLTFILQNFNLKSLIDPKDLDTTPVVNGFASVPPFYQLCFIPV
# Outline: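 Reactions contain 5nM enzyme, 10uM Luciferin-H EGE (KM) and 50mM KPO4; compound preincubates 10 min at 37C, NADPH regeneration starts turnover for 60 min. Luminescence after detection reagent gives activity.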
# [8] = Confirmation and Secondary Assay for Modulators of Hemoglobin Beta Chain Splicing at IVS2 654 locus (AID 910);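 also: HeLa cells stably carrying EGFP split by mutant beta-globin IVS2-654 intron; per-well total GFP intensity by laser scanning cytometry after 2-day treatment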
# Outline: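 Readout: per-well total peak green fluorescence (488 nm ex, 500–520 nm em) from objects 5–250 µm, reflecting correct splicing of an EGFP-654 reporter. Compounds were applied for 2 days at 37 °C to overnight-plated HeLa EGFP-654 cells; controls were DMSO and 500 nM IVS2-654 PNA.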
# [9] = Confirmation and Secondary Assay for Modulators of Hemoglobin Beta Chain Splicing at IVS2 705 locus (AID 930);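 also: HeLa cells stably expressing the EGFP-705 splicing reporter; GFP fluorescence per well restored by corrected splicing of the IVS2-705 intron in EGFP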
# Outline: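 First, HeLa EGFP-705 cells are seeded at 500/well in Optimem with 2% FCS and left overnight. Next, compound or DMSO is added for 2 days. Finally wells are laser-scanned and total peak GFP intensity scored.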
# [10] = S16 Schwann cell PMP22 intronic element firefly luciferase assay (AID 624032); also: nearly all actives have a fitted effect of over 30% in size
# Outline: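 Luciferase reporter of PMP22 intronic-element expression in stably transfected S16 rat Schwann cells, read by ONE-Glo luminescence after 24 h compound exposure at 37 C. Activity scaled between DMSO (0%) and positive-control PTC124; concentration-effect curves quality-classified.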
# DIV14 = assay: qHTS profiling for inhibitors of Plasmodium falciparum proliferation (AID 504749); also: nearly all actives have a fitted effect of over 60% in size; also: potency is read from the fitted curve at half-maximal effect; conditions: P. falciparum in erythrocytes, SYBR Green DNA, 72 h; series mostly up to 12.8 µM
# Outline: as §1
# ICS = assay: as above; conditions: P. falciparum in erythrocytes, SYBR Green DNA, 72 h; series mostly up to 12.8 µM
# Outline: as §1
# W2 = assay: as above; conditions: P. falciparum in erythrocytes, SYBR Green DNA, 72 h; series mostly up to 12.8 µM
# Outline: as §1
# [11] = S16 Schwann cell PMP22 intronic element beta-lactamase assay (AID 624044; calls by dose curve; also: nearly all actives have a fitted effect of over 15% in size)
# Outline: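 Beta-lactamase reporter under a PMP22 intronic regulatory element in stable S16 rat Schwann cells; 24 h compound exposure. 460 nm blue signal normalized between DMSO (0%) and potassium clavulanate, with 535 nm FRET tracking viability; curves classed by r2 and response.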
structure (smiles),measurement,setting,value
COc1ccc2c(c1)N(C[C@@H](C)CN(C)C)c1ccccc1S2,Potency,[1],> 20.6 µM
same,Potency,[2],inactive
same,Potency,[3],0.0631 µM (active)
same,Potency,7G8,3.55 µM (active)
same,Potency,CP203,inactive
same,Potency,CP215,inactive
same,Potency,CP335,inactive
same,Potency,DFO2036,inactive
same,Potency,TAB113,inactive
CC(=O)O[C@H]1C[C@H]2CC[C@@H]3[C@@H](CC[C@]4(C)[C@H](OC(C)=O)[C@H]([N+]5(C)CCCCC5)C[C@@H]34)[C@]2(C)C[C@H]1[N+]1(C)CCCCC1,Potency,[1],> 20.6 µM
COc1cc(OC)c2c(c1Cl)O[C@@]1(C2=O)[C@H](C)CC(=O)C[C@@H]1OC,"activity change, negative = inhibition",[4],-1.63%
same,Potency,[1],> 20.6 µM
same,Potency,[2],inactive
COc1cccc(-c2nc(NCCc3c[nH]c4ccc(OC)cc34)c3ccccc3n2)c1,Potency,[5],1.58 µM (active)
same,Potency,[1],> 46 µM
same,Potency,[6],2 µM (active)
same,Potency,[2],inactive
same,Potency,[7],1.58 µM (active)
same,Potency,[8],inactive
same,Potency,[9],inactive
CC[C@H]1NC(=O)c2cc(S(N)(=O)=O)c(Cl)cc2N1,"activity change, negative = inhibition",[4],-14.6%
same,Potency,[10],inactive
same,Potency,7G8,inactive
same,Potency,CP203,inactive
same,Potency,CP335,inactive
same,Potency,DFO2036,inactive
same,Potency,DIV14,inactive
same,Potency,ICS,inactive
same,Potency,TAB113,inactive
same,Potency,W2,inactive
CCO[C@H]1O[C@@H]([C@H](COCc2ccccc2)OCc2ccccc2)[C@@H](OCc2ccccc2)[C@H]1O,"activity change, negative = inhibition",[4],-29.7%
same,Potency,[1],> 20.6 µM
same,Potency,[11],inactive
same,Potency,CP203,inactive
same,Potency,CP335,inactive
same,Potency,DFO2036,inactive
same,Potency,TAB113,inactive
C[C@@H]1O[C@H](O[C@@H]2[C@H](C)O[C@H](O[C@@H]3[C@H](C)O[C@H](O[C@H]4CC[C@]5(C)[C@@H](CC[C@@H]6[C@H]5C[C@@H](O)[C@]5(C)[C@@H](C7=CC(=O)OC7)CC[C@]65O)C4)C[C@@H]3O)C[C@@H]2O)C[C@H](O)[C@@H]1O,Potency,[5],inactive
same,Potency,[1],> 20.6 µM
CCc1c(C)[nH]c2c1C(=O)[C@H](CN1CCOCC1)CC2,"activity change, negative = inhibition",[4],-21.1%
same,Potency,[10],inactive
same,Potency,7G8,inactive
same,Potency,CP215,inactive
same,Potency,CP335,inactive
same,Potency,DIV14,inactive
same,Potency,ICS,inactive
same,Potency,TAB113,inactive
same,Potency,W2,inactive
COC(=O)C1=C(C)NC(C)=C(C(=O)OCCN(C)Cc2ccccc2)[C@H]1c1cccc([N+](=O)[O-])c1,Potency,[1],> 20.6 µM
CC(=O)N[C@H](CC(C)C)C(=O)O,Potency,[8],inactive
same,Potency,[9],inactive
same,Potency,[10],inactive
same,Potency,7G8,inactive
same,Potency,CP203,inactive
same,Potency,CP215,inactive
same,Potency,CP335,inactive
same,Potency,DFO2036,inactive
same,Potency,DIV14,inactive
same,Potency,ICS,inactive
same,Potency,TAB113,inactive
same,Potency,W2,inactive
